From PubChem
Rows were chosen to be rich in hits. Some 9.4% of all compounds tested hit in one or more screens of this group.
Pf growth 48h: inhibits P. falciparum growth in the first generation, 48 h. P. falciparum luciferase growth in erythrocytes, 48 h. Potency, µM (top dose mostly 28.7 µM), actives largely listed as inhibitors. hit rate 5.9% among 310,000
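First compound was added to culture medium, then infected red cells at 0.1% parasitemia and 2% hematocrit (final). After incubation at 37 C under 5% CO2, luciferase detection reagent was dispensed and light output recorded.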
Pf growth 96h: P. falciparum growth inhibition at 96 hour, primary screen for plastid delayed-death inhibitors; Potency, µM (doses to about 28.7 µM), most hits filed as inhibitors; P. falciparum luciferase reporter growth, 96 h; hit rate 6.9% among 320,000
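Plates of compound plus infected erythrocytes (2% hematocrit, 0.05% parasitemia final) incubate 96 hours, 37 C, 5% CO2. Detection reagent added; reduced luminescence from the parasites' luciferase reporter flags inhibition.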
AMA1-RON2 inh: inhibitors of Plasmodium falciparum AMA1-RON2 interaction; AlphaScreen AMA1-biotinylated RON2 peptide binding; Potency, µM (doses to about 58.2 µM), hits mostly inhibitors; hit rate 0.2% among 360,000; note: nearly all actives have a fitted effect of over 45% in size
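AMA1 (3D7) with his tag at 25 nM final met compounds first, then biotinylated RON2 peptide at 25 nM; detection used donor plus acceptor beads, 10 µg/mL apiece, read by AlphaScreen after 30 min at room temperature.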
SARS PLpro yeast: inhibitors of SARS-CoV papain-like protease in yeast; S. cerevisiae expressing SARS-CoV PLpro, growth rescue; Potency, µM (titrated, usually from 32.9 µM), actives largely listed as activators; hit rate 0.19% among 330,000; AID 485353; calls by dose curve; note: nearly all actives have a fitted effect of over 55% in size
Of the large screens only hits and unclear results are named; the others gave an inactive call. Unless noted, calls come from the whole dose curve; as a rule, active = well fitted curve in the direction sought with a large enough effect; inconclusive = small, poorly fitted or top-dose-only effect, or another doubt; inactive = no such curve, though single readings can be large; an effect the other way counts as inactive or inconclusive.

CC1(OC(=O)C2CCCC2)C(=O)C=C2C=C(c3ccsc3)N(C3CCCC3)C=C2C1=O (stereo unspecified)	Pf growth 48h inconclusive, Pf growth 96h 10µM
CCN(CC)S(=O)(=O)c1cc(NC(=O)c2ccc(Br)s2)ccc1C	Pf growth 48h inconclusive, Pf growth 96h 14.7µM
CCN(Cc1ccc(OC)c(F)c1)C(=O)/C=C/c1ccc(S(=O)(=O)N2CCOCC2)cc1	Pf growth 48h 10µM, Pf growth 96h 9.3µM
Cn1c(=O)[nH]c(=O)c2c1nc(NC1CCCCC1)n2CC(=O)NC1CCCCC1	none (no result: AMA1-RON2 inh)
COc1ccc2occ(C(=O)c3coc4ccc(O)c(CN(C)C)c34)c2c1	Pf growth 48h 8.3µM (no result: Pf growth 96h)
COCCOC(=O)N/C=C\c1nc2ccccc2c(=O)[nH]1	none
CCN(CC)C(=O)C1CC(=O)N(c2ccc(OC)cc2)C1c1ccc(OC)cc1 (stereo unspecified)	Pf growth 48h inconclusive (no result: Pf growth 96h)
Cc1cccc(OCc2nc3c4c(ncn3n2)-c2ccccc2CC42CCCC2)c1	Pf growth 96h inconclusive
CC1(c2ccccc2)ON(c2ccccc2C(F)(F)F)C1=O (stereo unspecified)	Pf growth 48h 4.1µM, Pf growth 96h inconclusive (no result: AMA1-RON2 inh)
C[C@H](CO)N1C[C@H](C)[C@@H](CN(C)C(=O)NC2CCCCC2)Oc2c(NC(=O)Nc3ccccc3)cccc2C1=O	none (no result: Pf growth 48h, Pf growth 96h)
O=C(NCCCN1CCCC1=O)c1ccc(Cl)c(S(=O)(=O)N2CCCCC2)c1	Pf growth 48h 8.28µM, Pf growth 96h 5.22µM
COc1ccc(CCNS(=O)(=O)c2cc3c4c(c2)CCN4C(=O)CC3)cc1OC	none
CCc1[nH]nc(C(=O)NC2CCCN(Cc3ccccc3F)C2)c1C (stereo unspecified)	Pf growth 96h 13µM
C[C@@H]1C(NC(=O)c2ccccc2)CC2CC1C2(C)C (stereo partly specified)	Pf growth 96h 7.38µM
CCC(C)(C)n1nnnc1C(c1ccc2ncccc2c1)N1CCCC(C)C1 (stereo unspecified)	Pf growth 48h inconclusive, Pf growth 96h 10µM
Cc1cccc(N2CCN(C(=O)CCCCCn3c(=S)[nH]c4ccc(N5CCOCC5)cc4c3=O)CC2)c1C	Pf growth 48h 9.28µM
COc1ccc(S(=O)(=O)N2CCN(CC(=O)Nc3cccc(OC)c3)CC2)cc1	Pf growth 96h 13µM, SARS PLpro yeast inconclusive
C#CCOC(=O)/C(=C/C=C/c1ccccc1)NC(=O)c1ccccc1	none
CC(C)C(=O)Nc1nnc(S(=O)(=O)N(C)c2ccc(Cl)cc2)s1	Pf growth 96h 2.94µM
COc1cc(C2NC(=O)NC(C)=C2C(=O)OC2CCC(C)CC2)ccc1O (stereo unspecified)	Pf growth 48h 12µM, Pf growth 96h 2.6µM
COc1ccc(C(=O)c2nccc3cc(OC)c(OC)cc23)cc1OC	Pf growth 48h 1.2µM, Pf growth 96h 0.74µM
O=c1cc2oc3cc(O)c(O)cc3c(-c3ccccc3O)c-2cc1O	Pf growth 48h 4.1µM, Pf growth 96h 3.7µM, AMA1-RON2 inh 1.1µM
CCN(CC)CCC[C@H](C)Nc1c2ccc(Cl)cc2nc2ccc(OC)cc12	Pf growth 48h 0.038µM, Pf growth 96h 0.095µM (no result: AMA1-RON2 inh, SARS PLpro yeast)
COc1ccc(-n2nnc3c(=O)n(Cc4cc(C)ccc4C)cnc32)cc1	Pf growth 96h 5.2µM
CCNC(=O)COC(=O)c1cc(S(=O)(=O)N2CCCCC2)ccc1C	Pf growth 48h inconclusive, Pf growth 96h inconclusive
O=C(CN1C(=O)c2ccccc2C1=O)Nc1ccccc1F	none (no result: Pf growth 96h)
Clc1ccccc1-c1nc2ccccc2[nH]1	none
O=C(c1ccccc1)c1cccn1CC(=O)N1CCc2ccccc2C1	none
CC(=O)c1ccc(NC(=O)C(C)Oc2ccc(N(C)S(=O)(=O)c3ccc(C)cc3)cc2)cc1 (stereo unspecified)	Pf growth 48h 15µM, Pf growth 96h 13µM
COc1ccccc1-c1n[nH]c(=S)n1N	none
COc1ccc(NC(=O)CNC(=O)c2nn(-c3ccc(OC)c(Cl)c3)c(=O)c3ccccc23)c(OC)c1	Pf growth 48h 9.3µM
CCOC(=O)c1cnn(Cc2cccc(Cl)c2)c1C	Pf growth 48h 13µM, Pf growth 96h inconclusive
COc1cc(OC)c2cc(C(=O)N/N=C/c3ccccc3O)[nH]c2c1	Pf growth 96h 4.65µM (no result: Pf growth 48h)
CCCCc1nc2sc3c(c2c(=O)n1NC(=O)c1ccco1)CC(C)(C)OC3	Pf growth 48h inconclusive, Pf growth 96h inconclusive
Cc1ccccc1C(=O)c1c[nH]c(C(=O)NCCc2ccccn2)c1	Pf growth 48h 12µM, Pf growth 96h 9.3µM
CSc1ccccc1C(=O)Nc1nccs1	none (no result: Pf growth 48h)
Oc1nc(Nc2ccc(F)cc2)sc1/C=C1\C=Nc2ccccc21	Pf growth 48h 13µM, Pf growth 96h inconclusive
CCC(C)(C)n1nnnc1C(c1ccc(C)cc1)N1CCC(C)CC1 (stereo unspecified)	Pf growth 48h 10µM
COc1cc(Nc2cc(C)nc3nc(C)nn23)cc(OC)c1OC	Pf growth 48h 9.3µM
COc1cc(O)c(C(CC(=O)N2CCCCC2)c2ccc(N(C)C)cc2)c(OC)c1 (stereo unspecified)	none
CC1CCc2sc3c(c2C1)c1ncnn1c(=O)n3CC(=O)c1ccc(Br)cc1 (stereo unspecified)	none (no result: Pf growth 48h, Pf growth 96h, SARS PLpro yeast)
CC(C)(C)c1cc(CCC(=O)NCCc2ccccn2)cc(C(C)(C)C)c1O	Pf growth 48h inconclusive, Pf growth 96h 12µM
O=C(/C=C/c1ccccc1)n1cnnc1SC/C=C/c1ccccc1	none
Cc1cc2ncn(/N=C/c3cccnc3)c2cc1C	Pf growth 48h 15µM, Pf growth 96h inconclusive
Cc1cc(C)c(C)c(S(=O)(=O)N2CCC(C(=O)N3CCCC3)CC2)c1C	Pf growth 48h 11.7µM, Pf growth 96h 11.7µM
Cn1c(=O)c2[nH]c(CN3CCCCC3)nc2n(C)c1=O	none (no result: Pf growth 48h, Pf growth 96h, SARS PLpro yeast)
C=CCOc1c(Cl)cc(C2NC(=O)NC(C)=C2C(=O)OC)cc1Cl (stereo unspecified)	Pf growth 48h 9.3µM (no result: Pf growth 96h)
Cc1n[nH]c(=S)n(/N=C/c2cccc([N+](=O)[O-])c2)c1=O	Pf growth 48h 1.65µM, Pf growth 96h inconclusive
CC(C)CCC(CCNCc1ccccn1)c1ccc(Cl)cc1 (stereo unspecified)	Pf growth 48h 3.29µM, Pf growth 96h 3.29µM
Nc1ccc(-c2ncc(-c3ccccc3)o2)cc1	Pf growth 48h 9.3µM, Pf growth 96h inconclusive, AMA1-RON2 inh inconclusive
COc1ccc(-c2cc(C(=O)N3CCN(c4ncccn4)CC3)c3ccccc3n2)c(OC)c1	Pf growth 48h inconclusive, Pf growth 96h 1.9µM
COc1ccc(C2=NN(c3nc(-c4ccc(CNC(C)=O)cc4)cs3)C(c3ccco3)C2)cc1 (stereo unspecified)	Pf growth 48h 3.7µM, Pf growth 96h inconclusive
CC(C)C1N=C2c3ccccc3N=C(SCC(=O)NCCc3ccc(S(N)(=O)=O)cc3)N2C1=O (stereo unspecified)	Pf growth 96h inconclusive
COc1ccccc1NC(=O)c1ccc(NC(=O)c2ccc(=O)[nH]c2)cc1	Pf growth 48h inconclusive, Pf growth 96h inconclusive
